# Assay results as given in PubChem BioAssay (NCATS).
# Results filed as inconclusive are left out. A call without a number means that no potency is given here. Active and inactive are the calls of the source. Unless noted, calls come from the whole dose curve; as a rule, active = well fitted curve in the direction sought with a large enough effect; inconclusive = small, poorly fitted or top-dose-only effect, or another doubt; inactive = no such curve, though single readings can be large; an effect the other way counts as inactive or inconclusive.
# Legend:
# [1] = target: Ubiquitin carboxyl-terminal hydrolase 2 (Homo sapiens) (UniProt O75604); experiment: qHTS Validation Assay for Inhibitors of Ubiquitin-specific Protease USP2a Using CHOP2 as the Reporter (AID 463106); note: potency is the fitted concentration of half-maximal effect
# Ubiquitin carboxyl-terminal hydrolase 2 (Homo sapiens), sequence (O75604 whole entry, looked up): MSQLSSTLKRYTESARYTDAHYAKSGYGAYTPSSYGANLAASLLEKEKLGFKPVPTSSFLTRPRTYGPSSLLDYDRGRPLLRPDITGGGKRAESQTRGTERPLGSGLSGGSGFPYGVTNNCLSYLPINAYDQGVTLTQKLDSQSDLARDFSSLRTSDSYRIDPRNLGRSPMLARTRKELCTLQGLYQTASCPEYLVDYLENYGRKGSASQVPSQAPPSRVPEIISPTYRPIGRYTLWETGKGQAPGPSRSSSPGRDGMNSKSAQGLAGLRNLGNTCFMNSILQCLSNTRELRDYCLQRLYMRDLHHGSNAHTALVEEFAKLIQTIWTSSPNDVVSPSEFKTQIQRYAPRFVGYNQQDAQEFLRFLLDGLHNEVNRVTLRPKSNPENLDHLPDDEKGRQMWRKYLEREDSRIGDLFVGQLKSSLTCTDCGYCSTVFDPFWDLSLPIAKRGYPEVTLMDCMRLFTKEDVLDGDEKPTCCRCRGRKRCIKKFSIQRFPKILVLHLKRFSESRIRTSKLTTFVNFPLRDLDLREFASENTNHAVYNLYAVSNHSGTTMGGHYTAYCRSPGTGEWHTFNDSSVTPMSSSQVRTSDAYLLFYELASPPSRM
# In short: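 Inhibition is expressed relative to NEM as the full-inhibition control, with concentration-response curves classed by fit quality, magnitude and activity. Enzyme (USP2 core, 10nM) meets 25nM Ub-CHOP2 after compound preincubation; readings are taken at 60min.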
# [2] = target: DNA polymerase III PolC-type (Bacillus subtilis (strain 168)) (UniProt P13267); experiment: qHTS Validation Assay for the Inhibitors of DNA Replication in Gram-Positive Bacteria (AID 485295);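 note: reconstituted holoenzyme with PolC plus beta clamp SSB and primase; PicoGreen fluorescence of double-stranded DNA made on primed circular M13 template; series mostly up to about 57 µM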
# DNA polymerase III PolC-type (Bacillus subtilis (strain 168)), sequence (P13267 whole entry, looked up): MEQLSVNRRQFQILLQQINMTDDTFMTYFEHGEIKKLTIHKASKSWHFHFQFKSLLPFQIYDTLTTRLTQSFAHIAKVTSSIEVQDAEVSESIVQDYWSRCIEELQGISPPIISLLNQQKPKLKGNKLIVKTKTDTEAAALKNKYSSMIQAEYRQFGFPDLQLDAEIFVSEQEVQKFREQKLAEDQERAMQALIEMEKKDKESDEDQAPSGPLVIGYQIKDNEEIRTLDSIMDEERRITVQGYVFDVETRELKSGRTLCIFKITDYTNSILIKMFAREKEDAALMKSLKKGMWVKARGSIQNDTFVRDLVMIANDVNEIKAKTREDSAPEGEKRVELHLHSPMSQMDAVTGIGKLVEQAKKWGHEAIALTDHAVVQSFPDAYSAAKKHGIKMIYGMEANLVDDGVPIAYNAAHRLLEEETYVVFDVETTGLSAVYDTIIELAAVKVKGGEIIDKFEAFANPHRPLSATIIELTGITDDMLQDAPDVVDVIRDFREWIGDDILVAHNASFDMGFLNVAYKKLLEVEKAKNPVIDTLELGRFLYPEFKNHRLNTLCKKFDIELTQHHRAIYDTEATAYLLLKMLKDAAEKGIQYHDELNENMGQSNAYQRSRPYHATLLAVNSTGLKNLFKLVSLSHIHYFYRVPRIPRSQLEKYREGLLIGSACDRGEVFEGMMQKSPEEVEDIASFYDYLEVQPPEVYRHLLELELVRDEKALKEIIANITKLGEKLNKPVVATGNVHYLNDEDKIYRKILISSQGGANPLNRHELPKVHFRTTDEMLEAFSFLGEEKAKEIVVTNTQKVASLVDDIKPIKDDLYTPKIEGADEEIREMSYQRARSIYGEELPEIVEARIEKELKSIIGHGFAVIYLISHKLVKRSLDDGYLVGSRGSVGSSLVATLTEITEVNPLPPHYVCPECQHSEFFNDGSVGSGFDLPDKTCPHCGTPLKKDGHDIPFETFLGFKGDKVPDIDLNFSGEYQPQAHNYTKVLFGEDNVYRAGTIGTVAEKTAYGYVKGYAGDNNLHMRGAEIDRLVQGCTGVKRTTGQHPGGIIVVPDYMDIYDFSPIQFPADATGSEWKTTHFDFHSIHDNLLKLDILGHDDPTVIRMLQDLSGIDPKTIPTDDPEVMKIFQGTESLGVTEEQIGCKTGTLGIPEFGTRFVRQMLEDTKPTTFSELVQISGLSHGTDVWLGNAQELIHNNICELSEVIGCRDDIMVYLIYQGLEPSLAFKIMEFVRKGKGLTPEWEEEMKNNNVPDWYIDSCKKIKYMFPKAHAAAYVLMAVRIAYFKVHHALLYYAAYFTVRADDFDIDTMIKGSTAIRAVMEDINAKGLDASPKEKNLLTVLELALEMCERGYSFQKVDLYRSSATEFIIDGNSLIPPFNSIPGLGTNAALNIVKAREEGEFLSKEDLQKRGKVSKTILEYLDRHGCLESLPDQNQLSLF
# In short: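 Primed replication of single-stranded M13Gori by a four-protein B. subtilis holoenzyme is measured at room temperature. Double-stranded product is quantified by PicoGreen fluorescence after an EDTA stop; inhibition is scaled between DMSO and EDTA controls.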
# [3] = qHTS Validation Assay to Find Inhibitors of Chronic Active B-Cell Receptor Signaling (AID 485345; active = well fitted curve in the direction sought with a large enough effect in the main read-out, with a control signal flat, not every such curve was filed as active)
# In short: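 TMD8 ABC-DLBCL cells with dox-inducible green luciferase–IκBα fusion and red native luciferase; compounds 46 uM–3 nM, 4 h at 37C with doxycycline in 0.5% FBS IMDM. Green/red ratio normalized to basal and 10 uM MG-132.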
# [4] = target: Beta-2 adrenergic receptor (Homo sapiens) (UniProt P07550); experiment: qHTS validation assay of beta-arrestin-biased ligands of beta2-adrenergic receptor (AID 485366)
# Beta-2 adrenergic receptor (Homo sapiens), sequence (P07550 whole entry, looked up): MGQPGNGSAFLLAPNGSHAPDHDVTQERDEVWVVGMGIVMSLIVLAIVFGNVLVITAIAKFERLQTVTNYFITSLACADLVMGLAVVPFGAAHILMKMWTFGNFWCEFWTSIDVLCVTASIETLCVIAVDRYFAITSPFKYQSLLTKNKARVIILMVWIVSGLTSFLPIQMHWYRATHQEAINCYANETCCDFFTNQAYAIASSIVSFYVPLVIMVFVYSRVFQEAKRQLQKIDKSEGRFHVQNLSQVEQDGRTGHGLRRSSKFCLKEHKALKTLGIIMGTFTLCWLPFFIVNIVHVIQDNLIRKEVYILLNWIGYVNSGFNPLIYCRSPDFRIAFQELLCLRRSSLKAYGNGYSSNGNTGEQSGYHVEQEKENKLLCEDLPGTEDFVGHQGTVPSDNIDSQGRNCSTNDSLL
# In short: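 Agonism was measured as beta-arrestin recruitment to recombinant beta2-AR, releasing tTA to drive luciferase. Cells were exposed for 18 hr at 37 degrees C to a series up to 46 microM. %Activity from corrected luminescence gave concentration-response curves.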
# [5] = target: Thioredoxin reductase 1, cytoplasmic (Rattus norvegicus) (UniProt O89049); experiment: qHTS Assay for Substrates of Mammalian Selenoprotein Thioredoxin Reductase 1 (TrxR1) (AID 488772);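 note: series mostly up to about 57 µM; a drop in NADPH fluorescence below the no-compound background marks a TrxR1 substrate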
# Thioredoxin reductase 1, cytoplasmic (Rattus norvegicus), sequence (O89049 whole entry, looked up): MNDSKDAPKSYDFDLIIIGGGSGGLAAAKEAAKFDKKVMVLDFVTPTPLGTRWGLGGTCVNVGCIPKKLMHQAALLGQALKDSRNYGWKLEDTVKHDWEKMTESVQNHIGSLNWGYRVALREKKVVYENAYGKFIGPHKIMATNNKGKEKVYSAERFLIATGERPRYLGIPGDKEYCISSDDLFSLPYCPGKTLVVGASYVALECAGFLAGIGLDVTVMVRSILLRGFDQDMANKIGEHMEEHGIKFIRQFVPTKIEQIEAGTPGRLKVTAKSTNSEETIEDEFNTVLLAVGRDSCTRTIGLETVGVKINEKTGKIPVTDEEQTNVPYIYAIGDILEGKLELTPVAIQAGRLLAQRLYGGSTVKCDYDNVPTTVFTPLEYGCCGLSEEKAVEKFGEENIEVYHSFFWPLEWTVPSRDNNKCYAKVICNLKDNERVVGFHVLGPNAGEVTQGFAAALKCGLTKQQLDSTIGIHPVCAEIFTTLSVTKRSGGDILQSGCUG
# In short: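 In this dual-purpose format, potential substrates are identified from the first fluorescence read after selenite addition, not from the 8-minute delta. Rat enzyme is preincubated with NADPH and then with compound at ~22 deg C.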
# [6] = target: Thioredoxin reductase 1, cytoplasmic (Rattus norvegicus) (UniProt O89049); experiment: qHTS Assay for Inhibitors of Mammalian Selenoprotein Thioredoxin Reductase 1 (TrxR1) (AID 488773); settings: Potency: inhibition;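 note: drop in NADPH fluorescence over an 8 min run after selenite addition; series mostly up to about 57 µM; nearly all actives have a fitted effect of over 40% in size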
# In short: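 Inhibition is scored from the loss of NADPH fluorescence between first and last reads of an 8-min kinetic run. Selenite (400 uM) was the substrate, added after 15 min compound preincubation at room temperature.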
# [7] = target: Tumor susceptibility gene 101 protein (Homo sapiens) (UniProt Q99816); experiment: qHTS Validation Assay for Iinhibitors of HIV-1 Budding by Blocking the Interaction of PTAP/TSG101 (AID 485342; calls by dose curve)
# Tumor susceptibility gene 101 protein (Homo sapiens), sequence (Q99816 whole entry, looked up, the tested form may be a part): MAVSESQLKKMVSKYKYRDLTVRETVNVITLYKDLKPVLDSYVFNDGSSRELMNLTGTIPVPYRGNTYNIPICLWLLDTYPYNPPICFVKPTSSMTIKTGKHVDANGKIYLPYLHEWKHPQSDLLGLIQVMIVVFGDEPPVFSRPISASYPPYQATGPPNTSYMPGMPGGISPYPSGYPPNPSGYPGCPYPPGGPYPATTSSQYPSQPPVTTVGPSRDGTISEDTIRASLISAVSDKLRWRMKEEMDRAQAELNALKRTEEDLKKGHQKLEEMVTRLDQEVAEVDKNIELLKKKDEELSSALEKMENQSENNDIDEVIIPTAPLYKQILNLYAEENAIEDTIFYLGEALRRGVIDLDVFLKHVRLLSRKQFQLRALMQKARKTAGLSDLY
# In short: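 Fluorescence anisotropy measured PTAP-Tsg101 interaction. Final concentrations were 10 uM protein domain and 50 nM labeled peptide, equilibrated 20 min at room temperature.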
# [8] = target: ATP-dependent 6-phosphofructokinase (Trypanosoma brucei brucei) (UniProt O15648); experiment: qHTS Validation Assay to Find Inhibitors of T. brucei phosphofructokinase (AID 485368); note: potency is the fitted concentration of half-maximal effect
# ATP-dependent 6-phosphofructokinase (Trypanosoma brucei brucei), sequence (O15648 whole entry, looked up): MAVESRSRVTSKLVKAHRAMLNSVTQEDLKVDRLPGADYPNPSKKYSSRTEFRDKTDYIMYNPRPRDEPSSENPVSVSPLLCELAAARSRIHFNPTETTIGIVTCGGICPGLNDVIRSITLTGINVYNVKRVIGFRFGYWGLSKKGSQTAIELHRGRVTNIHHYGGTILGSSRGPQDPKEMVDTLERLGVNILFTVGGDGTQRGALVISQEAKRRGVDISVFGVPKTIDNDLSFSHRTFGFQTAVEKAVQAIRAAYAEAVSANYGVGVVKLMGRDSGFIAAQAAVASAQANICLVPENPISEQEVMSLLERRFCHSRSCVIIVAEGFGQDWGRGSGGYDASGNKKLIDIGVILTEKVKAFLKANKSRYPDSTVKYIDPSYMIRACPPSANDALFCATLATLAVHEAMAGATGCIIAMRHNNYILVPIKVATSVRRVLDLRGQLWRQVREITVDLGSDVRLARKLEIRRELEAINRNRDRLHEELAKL
# In short: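 ADP-Glo luminescence, two-step: residual ATP depleted, then ADP converted to ATP for luciferase. Enzyme 1.25 nM, F6P 0.5 mM, ATP 0.1 mM, pH 8.0 TEA buffer, 45 min RT. Curves fitted and classed by quality and efficacy.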
# [9] = Quantitative high throughput screen for delayed death inhibitors of the malarial parasite plastid, 96 hour incubation (AID 488745); note: nearly all actives have a fitted effect of over 70% in size; note: potency is the fitted concentration of half-maximal effect
# In short: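 Readout is firefly luciferase luminescence from an integrated reporter in P. falciparum; lower signal marks inhibited growth. Cultures at 2% hematocrit and 0.1% parasitemia were treated with compound across two generations (96 h, 37 C, 5% CO2).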
# [10] = Quantitative high throughput screen for delayed death inhibitors of the malarial parasite plastid, 48 hour incubation (AID 488752); note: nearly all actives have a fitted effect of over 65% in size
# In short: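 First, compound was pinned into RPMI 1640 medium containing 0.5% Albumax. Next, reporter-parasite-infected erythrocytes were added to 2% hematocrit and 0.1% parasitemia. After 48 h at 37 C under 5% CO2, luciferase detection reagent was added and luminescence read.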
SMILES,Potency [1],Potency [2],outcome [3],outcome [4],Potency [5],Potency [6],outcome [7],Potency [8],Potency [9],Potency [10]
O=C(O)CC1CC(c2ccccc2)=NO1 (stereo not given),inactive,inactive,inactive,inactive,inactive,inactive,–,–,–,–
N#C/C(=C\c1ccc(O)c(O)c1)C(=O)c1ccc(O)c(O)c1,1.17 µM (active),–,inactive,inactive,inactive,–,inactive,0.675 µM (active),–,–
COc1ccccc1CNCCCCCCNCCCCCCCCNCCCCCCNCc1ccccc1OC,inactive,inactive,inactive,inactive,inactive,inactive,–,–,1.04 µM (active),–
NO,inactive,–,inactive,inactive,inactive,inactive,–,–,–,inactive
O=C(c1ccc(OCCCc2cnc[nH]2)cc1)C1CC1,–,inactive,inactive,inactive,inactive,inactive,inactive,–,–,–
NC(=O)C1=CN(C2OC(COP(=O)(O)OP(=O)(O)OC[C@H]3O[C@@H](n4cnc5c(N)ncnc54)[C@H](OP(=O)(O)O)[C@@H]3O)C(O)C2O)C=CC1 (stereo not given in full),inactive,–,–,inactive,inactive,inactive,inactive,inactive,–,–
O=C(O)/C=C/C(O)c1ccc(Cl)cc1 (stereo not given),–,inactive,inactive,inactive,inactive,–,inactive,inactive,inactive,inactive
Nc1nc(Cl)nc2c1ncn2[C@@H]1O[C@H](CO)[C@@H](O)[C@H]1O,inactive,–,–,inactive,–,inactive,inactive,inactive,–,–
